Hits are enriched below; roughly 10% of the tested compounds scored in any of these assays.
HEK293 tox: Cytotoxic Profiling in HEK 293 Cell Line of Diverse Libraries Using Quantitative High-Throughput Screening; HEK 293 viability, ATP luminescence (CellTiter-Glo), 48-72 h; Potency, µM (top dose mostly 115 µM), hits mostly inhibitors; 6.6% of 94,000 active; also: nearly all actives have a fitted effect of over 60% in size
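Read-out: CellTiter-Glo ATP luminescence. Cells: HEK 293, 250 cells/well. Exposure: 48 or 72 hr, 37 degree Celsius.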
GPT2 inhibitor: Primary qHTS assay for inhibitors of Glutamate pyruvate transaminase 2 (GPT2); Alanine aminotransferase 2 (Homo sapiens), Q8TD30; Potency, µM (doses to about 57.7 µM), actives largely listed as inhibitors; 0.25% of 100,000 active; Recombinant GPT2, coupled pyruvate oxidase/HRP Amplex Red fluorescence; also: nearly all actives have a fitted effect of over 60% in size
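Inhibition is scored from Amplex Red fluorescence generated when pyruvate oxidase and HRP act on pyruvate released by GPT2. Reactions contain 10ng/uL enzyme, 250uM a-KG and 2mM L-alanine and run 30 min at room temperature.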
FLuc inh: Firefly luciferase inhibition profiling of diverse chemical library using quantitative high-throughput screening. purified P. pyralis luciferase, luminescence, biochemical. Luciferin 4-monooxygenase (Photinus pyralis), P08659. Potency, µM (top dose mostly 115 µM), usual class: inhibitors. AID 1347043, 2019. 2.5% of 76,000 active; also: nearly all actives have a fitted effect of over 65% in size
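Purified 10nM P. pyralis luciferase with 10uM D-luciferin and 10uM ATP in 50mM Tris acetate pH 7.5, 10mM Mg acetate, 0.01% Tween-20, 0.05% BSA. qHTS titration; luminescence read by CCD imager.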
3T3 cytotox: Cytotoxic Profiling in NIH 3T3 Cell Line of Diverse Libraries Using Quantitative High-Throughput Screening; NIH 3T3 viability, CellTiter-Glo ATP luminescence, 48-72 h; Potency, µM (titrated, usually from 96.7 µM), usual class: inhibitors; 4.3% of 94,000 active; also: nearly all actives have a fitted effect of over 55% in size
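Cytotoxicity is measured as loss of cellular ATP: NIH 3T3 cells (400/well) are exposed to compound for 48 or 72 hr at 37 °C, then CellTiter-Glo luminescence is imaged after 10 min at room temperature.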
hNpr1 antagonist: Natriuretic polypeptide receptor (hNpr1) antagonism - Primary qHTS | HEK293 hNpr1 GloSensor cGMP, ANP-stimulated luminescence | 1.6% of 76,000 active | Potency, µM (series often up to 46.3 µM), usual class: inhibitors | Atrial natriuretic peptide receptor 1 (Homo sapiens), P16066; calls by dose curve; also: nearly all actives have a fitted effect of over 60% in size
Target sequence (P16066 whole entry, looked up): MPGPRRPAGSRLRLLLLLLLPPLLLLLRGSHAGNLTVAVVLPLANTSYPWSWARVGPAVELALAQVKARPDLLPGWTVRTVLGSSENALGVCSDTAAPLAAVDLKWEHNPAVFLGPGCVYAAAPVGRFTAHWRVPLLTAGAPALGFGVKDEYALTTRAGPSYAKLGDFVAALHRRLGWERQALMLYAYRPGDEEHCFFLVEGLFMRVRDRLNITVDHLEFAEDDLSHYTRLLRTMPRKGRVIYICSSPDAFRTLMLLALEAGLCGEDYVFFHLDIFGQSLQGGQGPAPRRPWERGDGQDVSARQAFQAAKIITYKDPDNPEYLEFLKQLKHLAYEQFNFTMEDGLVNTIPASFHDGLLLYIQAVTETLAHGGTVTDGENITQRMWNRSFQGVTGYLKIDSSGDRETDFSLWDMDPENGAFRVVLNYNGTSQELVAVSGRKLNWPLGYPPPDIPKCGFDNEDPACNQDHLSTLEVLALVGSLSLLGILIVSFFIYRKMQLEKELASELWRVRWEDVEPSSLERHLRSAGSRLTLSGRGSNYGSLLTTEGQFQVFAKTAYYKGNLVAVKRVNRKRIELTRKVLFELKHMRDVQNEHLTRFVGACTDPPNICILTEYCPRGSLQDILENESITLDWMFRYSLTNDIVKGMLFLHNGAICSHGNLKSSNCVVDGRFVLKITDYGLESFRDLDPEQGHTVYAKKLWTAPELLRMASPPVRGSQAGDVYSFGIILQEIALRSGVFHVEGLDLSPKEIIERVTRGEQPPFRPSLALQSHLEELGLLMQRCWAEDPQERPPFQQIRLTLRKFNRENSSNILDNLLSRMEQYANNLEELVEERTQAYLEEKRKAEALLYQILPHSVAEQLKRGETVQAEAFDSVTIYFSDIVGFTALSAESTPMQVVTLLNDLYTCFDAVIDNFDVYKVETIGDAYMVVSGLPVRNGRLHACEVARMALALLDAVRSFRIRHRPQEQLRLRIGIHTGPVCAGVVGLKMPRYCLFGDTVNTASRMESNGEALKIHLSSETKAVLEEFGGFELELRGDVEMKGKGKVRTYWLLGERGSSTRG
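HEK293 cells stably expressing human Npr1 and cGMP GloSensor pGS-40F, loaded 2 h with 2% GloSensor reagent, given compound 30 min at room temperature. Luminescence read before and 20 min after 0.1 nM hNppA.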
Large screens that a line does not name were inactive; ! = not active in a repeat. Unless noted, calls follow the shape of the dose curve; as a rule, active = well fitted curve in the direction sought with a large enough effect; inconclusive = small, poorly fitted or top-dose-only effect, or another doubt; inactive = no such curve, though single readings can be large; an effect the other way counts as inactive or inconclusive.

Cc1nn(C)c(=O)n1C1CCN(C(=O)Nc2ccc3c(c2)OCCO3)CC1	none (no result: FLuc inh, hNpr1 antagonist)
O=C1CC2(CCN(Cc3ccc(C(F)(F)F)cc3)CC2)Oc2ccccc21	HEK293 tox 25µM, 3T3 cytotox inconclusive, hNpr1 antagonist inconclusive
COc1ccc(C(=O)N2[C@@H]3CC[C@H]2CC(NC(=O)c2ccncc2)C3)c(OC)c1 (stereo not given in full)	none
O=C(NCc1cccc(Cl)c1)c1ccc2nnc(-c3cccnc3)n2c1	HEK293 tox inconclusive, 3T3 cytotox inconclusive (no result: FLuc inh, hNpr1 antagonist)
COc1cccc(CN2CCc3c(cc(C(=O)Nc4ccc(C)cc4C)n3C)C2)c1	HEK293 tox inconclusive, FLuc inh 16µM, 3T3 cytotox inconclusive
COCCn1ccc2c(C3=CCOCC3)nc(-c3cccc4[nH]ccc34)cc21	HEK293 tox 28µM, GPT2 inhibitor inconclusive, 3T3 cytotox 50µM
O=C(NCCc1cnc[nH]1)c1cc(-c2ccccc2F)cc2c1OCCN2Cc1cccnc1	HEK293 tox inconclusive, 3T3 cytotox inconclusive
CCN1C(=O)C(CC(=O)NC(C)c2ccccc2)Sc2ncccc21 (stereo not given)	HEK293 tox inconclusive
CN(C)Cc1ccc(-c2cc(-c3ccncc3)c3cncn3c2)cc1	HEK293 tox 89µM, FLuc inh inconclusive, 3T3 cytotox inconclusive
O=C1Cc2c(-c3cccc(C(F)(F)F)c3)n[nH]c2CN1CCc1ccncc1	HEK293 tox 89µM, 3T3 cytotox inconclusive
Cc1noc([C@@H]2CC(F)(F)CN2S(=O)(=O)c2cn(C)cn2)n1	none
O=C(c1ccc(Cl)cc1)N1CCC(n2cc(-c3cccc(F)c3)[nH]c2=O)CC1	none (no result: FLuc inh, hNpr1 antagonist)
C[S+](=O)([O-])N1CCC(Cn2ccc3c(N4CCOCC4)nc(-c4cccc5[nH]ncc45)cc32)CC1	HEK293 tox inconclusive, 3T3 cytotox 10µM
COc1cccc(CN2C(=O)OC3(CCN(Cc4c[nH]c5ccccc45)CC3)C2(C)c2cccnc2)c1 (stereo not given)	HEK293 tox inconclusive, 3T3 cytotox 32µM
CC1Oc2ccc(NC(=O)Cc3ccc(F)cc3)cc2CN(CC2CC2)C1=O (stereo not given)	HEK293 tox 40µM, 3T3 cytotox inconclusive
O=C(c1ccc(C(F)(F)F)cc1)N1CCC2(CC1)COc1ccccc1NC2=O	HEK293 tox 79µM, 3T3 cytotox inconclusive
O=C1CC2(CCN(Cc3cccc4ccccc34)CC2)Oc2ccccc21	HEK293 tox 35µM, 3T3 cytotox inconclusive
Cc1nonc1CC(=O)N[C@@H]1COCC[C@@H]1OCc1cscn1	none
O=C(NCC1CCCO1)c1csc(N2CCN(c3ccc(Cl)cc3)CC2)n1 (stereo not given)	HEK293 tox 35µM, 3T3 cytotox inconclusive, hNpr1 antagonist inconclusive
O=C(Nc1cccc(-c2nnc3n2CCCC3)c1)c1ccccc1	none
CN(C(=O)Nc1ccc(Cl)cc1)C1CCc2ccccc21 (stereo not given)	HEK293 tox inconclusive
O=C(c1ccc(F)cc1)N1CCC2(C1)C(=O)N(CCc1ccccc1)c1ccccc12 (stereo not given)	HEK293 tox 40µM!, 3T3 cytotox inconclusive
CCCCCC(=O)N1C[C@@H](C(N)=O)[C@@H]2Oc3ccc(Cl)cc3[C@@H]21	HEK293 tox inconclusive (no result: GPT2 inhibitor, FLuc inh, hNpr1 antagonist)
COc1ccc(C(=O)N2CCOCC3(CN(Cc4ccccc4)C3)C2)cc1	HEK293 tox 10µM, 3T3 cytotox inconclusive
Cc1cc2cc(-c3c(C)noc3C)nc(N3CCN(C)C(=O)C3)c2o1	HEK293 tox inconclusive, 3T3 cytotox inconclusive
COc1ccc(CN2CCC3(C2)C(=O)N(c2ccccc2)c2ccccc23)cc1 (stereo not given)	HEK293 tox 50µM, 3T3 cytotox inconclusive (no result: FLuc inh, hNpr1 antagonist)
Cc1ccc(-c2c(C(=O)NCc3cccc(C(F)(F)F)c3)nc3sccn23)cc1	HEK293 tox 22.4µM, 3T3 cytotox inconclusive (no result: FLuc inh, hNpr1 antagonist)
CC(C)C(=O)N1CCC(Oc2cnc3c(ccn3-c3cncnc3)c2)CC1	3T3 cytotox inconclusive
O=[S+]([O-])(Nc1cccnc1)c1ccc2c(c1)OCCN(Cc1ccccc1)C2	HEK293 tox inconclusive, 3T3 cytotox inconclusive, hNpr1 antagonist inconclusive
Cn1cc(-c2cn(C)c(=O)n3cc(CNc4ccccc4)nc23)cn1	FLuc inh inconclusive, 3T3 cytotox inconclusive
CC(C)C[C@@H]1N[C@H](C(=O)N2CCCC2)Cc2cn(Cc3ccccn3)c3cccc1c23	HEK293 tox 112µM, 3T3 cytotox inconclusive
COc1ccc(C2(C(=O)N3CCCN(c4cc(-c5ccc(C)c(C)c5)[nH]n4)CC3)CC2)cc1	HEK293 tox 25µM, GPT2 inhibitor inconclusive, 3T3 cytotox 32µM, hNpr1 antagonist inconclusive
O=C1COc2ccc(OCc3cncs3)nc2CN1Cc1ccccc1	HEK293 tox inconclusive, 3T3 cytotox inconclusive
O=C(NCCc1ccc(Cl)cc1)C1CCCCN1Cc1ccc(-c2ccsc2)cc1 (stereo not given)	HEK293 tox 40µM, 3T3 cytotox 25µM (no result: FLuc inh, hNpr1 antagonist)
CC1=CCC2C(C)(C)CCC[C@]2(C)[C@@]12CC[C@](C)(CC(=O)O)O2 (stereo not given in full)	none (no result: HEK293 tox, FLuc inh, 3T3 cytotox, hNpr1 antagonist)
O=C1N(c2ccccc2)c2ccccc2C12CCN(Cc1ccc(C(F)(F)F)cc1)C2 (stereo not given)	HEK293 tox 50µM, 3T3 cytotox inconclusive (no result: FLuc inh, hNpr1 antagonist)
CC(C)C[C@@H]1N[C@H](C(=O)N2CCOCC2)Cc2cn(Cc3nccn3C)c3cccc1c23	none
COc1cccc(C(=O)NC2CCCN(Cc3ccc(-c4cc(C)cc(C)c4)cc3)C2)c1 (stereo not given)	HEK293 tox inconclusive, 3T3 cytotox 40µM (no result: FLuc inh, hNpr1 antagonist)
COc1ccc(Nc2ccnc(N3CCC(C(=O)NCc4ccc(F)cc4)CC3)n2)cc1	HEK293 tox inconclusive, 3T3 cytotox 40µM (no result: FLuc inh, hNpr1 antagonist)
NCc1c[nH]c(=S)n1C1CCc2c(F)cc(F)cc2C1 (stereo not given)	none (no result: HEK293 tox, FLuc inh, 3T3 cytotox, hNpr1 antagonist)
Cn1c2c(c3ccccc31)CN(C(=O)Nc1cccc(Br)c1)CC2	HEK293 tox inconclusive, FLuc inh inconclusive, 3T3 cytotox 32µM
O=C(N[C@H]1CO[C@H]2[C@@H]1OC[C@@H]2Nc1nccc(C2CCCC2)n1)c1ccco1	HEK293 tox inconclusive, 3T3 cytotox inconclusive
CC(C)CNC(=O)c1cc(-c2cccnc2)nc2c1cnn2C	HEK293 tox inconclusive, 3T3 cytotox inconclusive (no result: FLuc inh, hNpr1 antagonist)
COCCN1CCCCCC(O)c2cc(C(=O)Nc3cc(C)ccc3OC)ccc21 (stereo not given)	HEK293 tox 44.7µM, FLuc inh inconclusive, 3T3 cytotox inconclusive
Cc1n[nH]c(C)c1C(N)C(=O)N1CCCCCCC1 (stereo not given)	none
COc1ccc(C(=O)N2CCC(c3n[nH]c(=O)n3-c3ccc(C)cc3)CC2)cc1F	3T3 cytotox inconclusive
CCn1ncc(N2CCCC(CC(=O)N3CCN(c4cccc(Cl)c4)CC3)C2)cc1=O (stereo not given)	HEK293 tox 35.5µM, 3T3 cytotox inconclusive, hNpr1 antagonist inconclusive
COCc1ccc2c(c1)c(OC(C)(C)C(N)=O)nn2Cc1cccc(OC)c1	HEK293 tox inconclusive, 3T3 cytotox inconclusive
O=C(NC1CCCCC1)N1CCCC(c2nnc3n2CCNC3)C1 (stereo not given)	none (no result: FLuc inh, hNpr1 antagonist)
CCOc1cccc(-c2nc(C(=O)Nc3ccc(OC)cc3)cs2)c1	HEK293 tox inconclusive, FLuc inh inconclusive, 3T3 cytotox inconclusive
COc1cccc([S+](=O)([O-])N2CCC(N3CCCOC3=O)CC2)c1	none (no result: FLuc inh, hNpr1 antagonist)
